Compound activity from PubChem.
Pf Dd2 inh: inhibitors of Plasmodium falciparum Dd2 growth; P. falciparum Dd2 growth, SYBR Green, 72 h; Potency, µM (titrated, usually from 28.9 µM), inactives show at the highest dose activity, negative = inhibition, actives largely listed as inhibitors; actives 4.3% (n = 120,000); active = well fitted inhibition curve with a large enough effect;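 note: plate controls were DMSO vehicle for no effect and reference drug for full effect; nearly all actives have a fitted effect of over 65% in size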
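Readout: SYBR Green fluorescence, 485 nm excitation, 535 nm emission, after ~16 h lysis at 37C. Before that, Dd2-infected red cells (2.5% hematocrit) grew 72 h with compound, 29 uM top final concentration.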
The depositor's hits bear a star; i = inactive; [ ] = another dose, or the depositor's remark. This excerpt belongs to a sample that is enriched for hits. Potency is the fitted concentration of half-maximal effect.

SMILES | Pf Dd2 inh
Clc1ccc2c(c1)-n1cc(-c3ccccc3)nc1CO2 | 11%
COC1CN(c2cccc(F)c2)C12CCN(C(=O)NC1CCCCC1)CC2 (configuration not stated) | 6.3µM*
O=C(NCc1cccc(F)c1)C1=Cc2cc(Br)ccc2OC1 | 8%
COc1cccc(NC(=O)C2CCC(CNS(=O)(=O)c3ccc4c(c3)CCCC(=O)N4)CC2)c1 (configuration not stated) | 47%
COc1cccc(CC(=O)N2[C@@H]3CC[C@H]2CC(NC(=O)c2ccc(F)cc2)C3)c1 (some centres not stated) | i
COc1ccc(OC)c(-n2nnc(-c3nc(-c4ccc5c(c4)OCO5)no3)c2C)c1 | -6%
Cc1ccccc1CN1C(=O)c2ccccc2Sc2ccc(C(=O)N3CCCC3)cc21 | -17%
CC(C)CC(=O)Nc1cc(-c2ccccc2F)nn1-c1ccccc1 | i
CN1C(=O)CO[C@H]2CN(Cc3cccnc3)C[C@H]21 | 15%[44.1 µM]
COc1ccc(OC)c(NC(=O)c2cc3cc4ccc(C)cc4nc3s2)c1 | 9%
Cn1cc(-c2cccc(C(F)(F)F)c2)c2nc(CNc3ccccc3)cn2c1=O | i
COc1ccccc1N1CCN(CCCNC(=O)c2cnn(-c3ccc(C)c(C)c3)c2C2CCN(C(=O)OC(C)(C)C)CC2)CC1 | 5.6µM*
CCCC(=O)N1CCc2nc(OCC)ccc2C1 | -8%
CCCN1CCN(C(=O)CC2CCCN(c3cnn(C)c(=O)c3)C2)CC1 (configuration not stated) | 48%
Cc1ccc(-c2nnc(Nc3ccc(S(N)(=O)=O)cc3)c3ccccc23)cc1S(=O)(=O)N1CCCCC1 | 19%
CN(C(=O)Cc1ccc(S(C)(=O)=O)cc1)C1CCc2nn(C)c(=O)n2CC1 (configuration not stated) | i
Cc1ccc(-c2cc(C(F)(F)F)c(C#N)c(SCC(=O)Nc3ccccc3F)n2)cc1 | 5%
COc1ccc(NC(=O)Cn2nc3n(c2=O)CCCC3)c(OC)c1 | -6%
O=c1ccc2cc(S(=O)(=O)N3CCC4(CCCNC4)C3)ccc2o1 (configuration not stated) | -13%
Cc1ccc(NC(=O)N2CCC3(CC2)Oc2ccccc2C(=O)N3Cc2ccc(F)cc2)cc1 | 11µM*
CCN(CC)c1ccc(C(=O)N2CCC(c3ccncc3)CC2)cc1 | 57%[5.79 µM]
CN1C(=O)[C@H]2CN(Cc3ccco3)C[C@H]2C1=O | 42%
COC(=O)c1sccc1S(=O)(=O)N1CCN(c2cccc(C)c2)C(C)C1 (configuration not stated) | 14%
COc1cc(NC(=O)Cn2c(-c3ccccc3)nc(C)c(CCO)c2=O)cc(OC)c1OC | -16%
O=C(C1CC=CC1)N1C[C@@H](COCC2CC2)[C@H](c2ccncc2)C1 | 1%
SMILES | Pf Dd2 inh
Cc1ccc(Cn2c(C3CCN(C(=O)c4ccc(C#N)cc4)CC3)n[nH]c2=O)cc1 | i
CCOc1ccc(NC(=O)c2cnc(Nc3ccccc3OC)c3ccccc23)cc1 | i
CCCCN(CC)CCCNC(=O)Cn1ncc2c3ccccc3n(C)c2c1=O | i
COc1cc(C(=O)NCc2c[nH]c3ncccc23)nc2ccccc12 | 25%
COc1ccccc1N1CCN(C(=O)Cn2cnc3sc(C)c(S(=O)(=O)N4CCC(C)CC4)c3c2=O)CC1 | 31%
CCOC(=O)c1cccc(NC(=O)c2sc3nc[nH]c(=O)c3c2C)c1 | 6%
CS(=O)(=O)c1ccc(-c2cnc([C@@H]3COCCN3Cc3ccccc3O)[nH]2)cc1 | i
CCC(O)c1nc2ccccc2n1Cc1cc(C)ccc1C (configuration not stated) | 11µM*
COc1ccc2[nH]c3c(c2c1)CCNC31CCN(C(=O)Cc2ccccc2)CC1 | -34%
COc1ccc(Cl)cc1NC(=O)c1cc2nc(-c3ccc(C)cc3)cc(C(F)(F)F)n2n1 | 19%
COc1ccc(Cl)cc1NC(=O)Cn1nnc2sc3c(c2c1=O)CCC(C(C)(C)C)C3 (configuration not stated) | 16%
Cc1noc(-c2nc(-c3ccc4c(c3)OCO4)no2)n1 | -23%
CCCS(=O)(=O)N1CCCC(C(=O)NCc2ccccc2)CCNC(=O)CC1 (configuration not stated) | 26%
CCOc1ccc(CN2CCc3nc(N4CCN(c5ncccn5)CC4)ncc3C2)cc1OC | 7.9µM*
Cc1cccc(N2CCN(c3ncnc4onc(C)c34)CC2)c1C | -5%
COc1ccc(CNC(=O)Cc2c(C)c3c(cc(C)c4c(C)c(C)oc43)oc2=O)cc1 | 15%
COc1ncccc1-c1nc(-c2c(C)noc2C)cc2c1cc(C)n2C | i
O=C(c1cccc(Cl)c1)N1CCc2nc(C3CC3)nc(-c3ccc(O)cc3)c2CC1 | 5µM*
O=C1NCCCCCCN(Cc2ccncc2)[C@@H]2CN(C(=O)c3ccncc3)CC[C@@H]12 | -6%
O=C(CC(c1ccc(F)cc1)c1cn(Cc2ccccc2)c2ccc([N+](=O)[O-])cc12)N1CCOCC1 (configuration not stated) | 0.18µM*
COc1nc(C)c(C(=O)N2CCC(c3[nH]ncc3-c3ccccc3)CC2)s1 | -26%
COCCOC1CN(C2CCN(Cc3cccc(F)c3)CC2)C12CCCCC2 (configuration not stated) | 3.5µM*
CCOc1cc(CNc2ccc(O)cc2)cc(Cl)c1OCc1ccccc1 | 13µM*
CCc1nc2c(c(-c3ccc(Cl)cc3)n1)CN(C(=O)Cc1cccc(Cl)c1)CC2 | 4.5µM*
CCCN(CC1CCOC1)S(=O)(=O)Cc1ccccc1 (configuration not stated) | 13%[5.79 µM]
SMILES | Pf Dd2 inh
CCN1CCC(N2C[C@@H](CO)[C@H](c3nc(C)no3)C2)CC1 | 29%
Cc1ccc(Cn2c(C3CCN(C(=O)c4cc(C)cc(C)c4)CC3)n[nH]c2=O)cc1 | 8.9µM*
Cc1cnc(=O)[nH]c1SCC(=O)Nc1cc(C(F)(F)F)ccc1Cl | 5%
COc1ccc(C2CC(=O)N(CC(=O)Nc3cc(C)ccc3C)c3ccccc3S2)cc1 (configuration not stated) | -7%
CNC(=O)[C@@H]1C[C@@H](O)CN1C1CCN(C(=O)CCc2c[nH]c3ccccc23)CC1 | -20%
COc1cc(OC)c(NC(=O)CCCn2nc(C)c3c(C)n(-c4ccccc4)nc3c2=O)cc1Cl | 3%
COc1ccc(-c2nnc(SCc3cccc(Cl)c3)o2)cc1 | 44%
CCn1cc(S(=O)(=O)N2CCC(OCCOC)CC2)cn1 | 5%
Cc1ccccc1NC(=O)CSc1nc2ccc(NC(=O)c3cccs3)cc2s1 | i
Cc1cc(N2CCC(C(=O)N(CC(C)C)CC(C)C)CC2)n2nc(C)c(-c3ccc(Cl)cc3)c2n1 | 24%
CCN(CC)Cc1nnc2cc(-c3nc(-c4ccccc4)no3)ccn12 | -4%
CN1C(=O)c2ccccc2Sc2ccc(NC(=O)NCc3ccc(Cl)cc3)cc21 | -27%
CC(C)(C)OC(=O)N1CCC(c2c(C(=O)N3CCN(c4ccccn4)CC3)cnn2-c2ccc(F)cc2)CC1 | -5%
COCC1CCCN(Cc2nc(C(c3ccccc3)c3ccccc3)no2)C1 (configuration not stated) | 11µM*
